Several values for one entry are separate records, joined by “and”; a condition that tells them apart may be missing. Identical values can stand only once. Records with an inconclusive call do not appear. Activity calls are given as the source filed them. Rule for the calls: active = hit-call score of the fitted dose curve at least 0.9, where 1 is the maximum; inconclusive = response in the unintended direction; inactive = score below 0.9.
Tests used:
[1] = biological target: human Beta-secretase (BACE), BACE1 (gene 23621) (UniProt P56817); experiment: NVS_ENZ_hBACE: NovaScreen (NVS) Enzymatic Assay for human Beta-secretase (BACE) (AID 2283140);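 note: hits are inhibitors that reduce fluorescent substrate signal versus DMSO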
Method in brief: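 SF9-expressed enzyme, cell-free; fluorescent substrate readout after 1 h. Screened at 25 uM single concentration, duplicate; hits retested in concentration series. Activity relative to DMSO baseline, loss-of-signal.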

[2] = biological target: rat CYP2C13, Cyp2c13 (gene 171521) (UniProt P20814); experiment: NVS_ADME_rCYP2C13: NovaScreen (NVS) CYP450-related Enzyme Activity (ADME) Assay for rat CYP2C13 (AID 2283121)
Procedure: NVS_ADME_rCYP2C13 is a biochemical, single-readout assay that uses extracted gene-proteins in a cell-free assay. Measurements were taken 0.75 hour after chemical dosing in a 96-well plate.NVS_ADME_rCYP2C13 is one of one assay component(s) measured or calculated from the NVS_ADME_rCYP2C13 assay. It is designed to make measurements of enzyme activity, a form of enzyme reporter, as detected with fluorescence intensity signals by Fluorescence technology.Data from the assay component NVS_ADME_rCYP2C13 was analyzed into 1 assay endpoint. This assay endpoint, NVS_ADME_rCYP2C13, was analyzed in the positive analysis fitting direction relative to Acetonitrile as the negative control and baseline of activity. Using a type of enzyme reporter, loss-of-signal activity can be used to understand changes in the enzymatic activity as they relate to the gene Cyp2c13. Furthermore, this assay endpoint can be referred to as a primary readout, because this assay has produced multiple assay endpoints where this one serves a enzymatic activity function. To generalize the intended target to other relatable targets, this assay endpoint is annotated to the cyp intended target family, where the subfamily is xenobiotic metabolism.
(§1) Binding assays used specific radioligands (tritiated, iodinated) with non-radioactive competitive displacement ligands in agonist or antagonist protocols (as indicated) and various reference compounds and inhibitors to titrate specific binding to receptors and transporters. Most enzyme assays (CYPs, kinases, phosphatases, proteases, HDACs) used recombinant protein and specific substrates (fluorescence mostly, some colorimetric and radioactive) and inhibitors, followed by a biochemical separation of substrate and product. All assays for the biochemical HTS were initially run in duplicate at a single concentration (10 uM for CYP450 assays and 25 uM for all others). […] Each assay was run with positive and negative controls, and concurrent controls on every plate. The follow-up (secondary) screen tested active chemical-pairs in concentration series, as well as a few additional assays not tested in the primary screen, some selected negative inactives, and several cases re-run in the concentration series for confirmatory purposes.

[3] = biological target: human AKT serine/threonine Kinase 1 (AKT1), AKT1 (gene 207) (UniProt P31749); experiment: NVS_ENZ_hAKT1: NovaScreen (NVS) Enzymatic Assay for human AKT serine/threonine Kinase 1 (AKT1) (AID 2283138)
Method in brief: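 Fluorescence and mobility-shift readout of kinase activity, taken 1 h post-dosing in a cell-free format with recombinant protein. Primary screen at 25 uM in duplicate; hits (e.g. 30% inhibition) retested in concentration series topping at 50 uM.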

[4] = biological target: human Caspase 5 (CASP5), CASP5 (gene 838) (UniProt P51878); experiment: NVS_ENZ_hCASP5: NovaScreen (NVS) Enzymatic Assay for human Caspase 5 (CASP5) (AID 2283137)
Method in brief: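 Fluorescent substrate readout of CASP5 activity (loss-of-signal), measured 2 h post-dose. Protein expressed in E. coli. Primary screen duplicate at 25 uM; actives meeting threshold (e.g., 30% inhibition) rerun singleton, max 50 uM.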

[5] = biological target: Caspase-3 (Homo sapiens) (UniProt P42574); experiment: NVS_ENZ_hCASP3: NovaScreen (NVS) Enzymatic Assay for human Caspase 3 (CASP3) (AID 2283139)
Method in brief: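 Single-concentration screening at 25 uM in duplicate, with concentration-response follow-up to a 50 uM maximum for chemicals passing the threshold. Caspase-3 (human, E. coli-expressed) activity was read as substrate fluorescence after 1 h, with loss of signal relative to DMSO.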

[6] = biological target: human Caspase 10 (CASP10), CASP10 (gene 843) (UniProt Q92851); experiment: NVS_ENZ_hCASP10: NovaScreen (NVS) Enzymatic Assay for human Caspase 10 (CASP10) (AID 2283133)
Method in brief: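 Fluorescence-intensity enzyme read-out of E. coli-expressed CASP10 activity, 1 h after compound. Single-point duplicates at 25 uM preceded concentration-response testing (top 50 uM) of hits; inhibition expressed as signal loss versus DMSO.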

[7] = biological target: human Acetylcholinesterase (AChE), ACHE (gene 43) (UniProt P22303); experiment: NVS_ENZ_hAChE: NovaScreen (NVS) Enzymatic Assay for human Acetylcholinesterase (AChE) (AID 2283129)
Procedure: NVS_ENZ_hAChE is a biochemical, single-readout assay that uses extracted gene-proteins in a cell-free assay. Measurements were taken 0.33 hour after chemical dosing in a 96-well plate.NVS_ENZ_hAChE is one of one assay component(s) measured or calculated from the NVS_ENZ_hAChE assay. It is designed to make measurements of enzyme activity, a form of enzyme reporter, as detected with absorbance signals by Colorimetric technology.Data from the assay component NVS_ENZ_hAChE was analyzed into 1 assay endpoint. This assay endpoint, NVS_ENZ_hAChE, was analyzed in the positive analysis fitting direction relative to DMSO as the negative control and baseline of activity. Using a type of enzyme reporter, loss-of-signal activity can be used to understand changes in the enzymatic activity as they relate to the gene ACHE. Furthermore, this assay endpoint can be referred to as a primary readout, because this assay has produced multiple assay endpoints where this one serves a enzymatic activity function. To generalize the intended target to other relatable targets, this assay endpoint is annotated to the esterase intended target family, where the subfamily is acetylcholinesterase.
as §1

[8] = test system: rat CYP3A1, gene 25642; experiment: NVS_ADME_rCYP3A1: NovaScreen (NVS) CYP450-related Enzyme Activity (ADME) Assay for rat CYP3A1 (AID 2283126)
Method in brief: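 Compounds went first at 10 uM duplicate, then to series with 20 uM maximum. Fluorescence from substrate turnover by the recombinant enzyme was measured 0.5 h post-dosing, inhibition scored against acetonitrile vehicle.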

[9] = biological target: rat CYP3A2, Cyp3a2 (gene 266682) (UniProt P05183); experiment: NVS_ADME_rCYP3A2: NovaScreen (NVS) CYP450-related Enzyme Activity (ADME) Assay for rat CYP3A2 (AID 2283128)
Method in brief: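 Fluorescence readout of extracted rat CYP3A2 activity 0.5 h post-dose, acetonitrile as negative control. Single-point testing in duplicate at 10 uM, followed by concentration series to a 20 uM maximum for actives.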

[10] = biological target: human AMP-activated Protein Kinase, alpha 1 (AMPKa1), PRKAA1 (gene 5562) (UniProt Q13131); experiment: NVS_ENZ_hAMPKa1: NovaScreen (NVS) Enzymatic Assay for human AMP-activated Protein Kinase, alpha 1 (AMPKa1) (AID 2283130)
Procedure: NVS_ENZ_hAMPKa1 is a biochemical, single-readout assay that uses extracted gene-proteins in a cell-free assay. Measurements were taken 1 hour after chemical dosing in a 384-well plate.NVS_ENZ_hAMPKa1 is one of one assay component(s) measured or calculated from the NVS_ENZ_hAMPKa1 assay. It is designed to make measurements of enzyme activity, a form of enzyme reporter, as detected with fluorescence intensity signals by Fluorescence and electrophoretic mobility shift technology.Data from the assay component NVS_ENZ_hAMPKa1 was analyzed into 1 assay endpoint. This assay endpoint, NVS_ENZ_hAMPKa1, was analyzed in the positive analysis fitting direction relative to DMSO as the negative control and baseline of activity. Using a type of enzyme reporter, loss-of-signal activity can be used to understand changes in the enzymatic activity as they relate to the gene PRKAA1. Furthermore, this assay endpoint can be referred to as a primary readout, because this assay has produced multiple assay endpoints where this one serves a enzymatic activity function. To generalize the intended target to other relatable targets, this assay endpoint is annotated to the kinase intended target family, where the subfamily is serine/threonine kinase. […]

human Beta-secretase (BACE), BACE1 (gene 23621), sequence (P56817 whole entry, looked up): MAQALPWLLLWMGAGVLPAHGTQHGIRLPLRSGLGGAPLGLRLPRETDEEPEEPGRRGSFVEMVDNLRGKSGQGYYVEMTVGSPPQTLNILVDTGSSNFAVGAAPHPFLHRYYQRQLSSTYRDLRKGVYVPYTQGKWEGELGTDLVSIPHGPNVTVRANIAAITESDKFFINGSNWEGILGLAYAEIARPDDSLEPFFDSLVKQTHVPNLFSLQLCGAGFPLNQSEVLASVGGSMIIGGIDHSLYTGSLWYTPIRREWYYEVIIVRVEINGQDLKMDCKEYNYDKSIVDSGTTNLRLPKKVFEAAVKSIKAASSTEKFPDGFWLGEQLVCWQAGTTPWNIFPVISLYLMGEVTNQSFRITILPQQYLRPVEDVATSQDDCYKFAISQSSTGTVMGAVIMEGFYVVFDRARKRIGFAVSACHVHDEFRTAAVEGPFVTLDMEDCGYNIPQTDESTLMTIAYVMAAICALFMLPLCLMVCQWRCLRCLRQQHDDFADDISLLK
rat CYP3A2, Cyp3a2 (gene 266682), sequence (P05183 whole entry, looked up): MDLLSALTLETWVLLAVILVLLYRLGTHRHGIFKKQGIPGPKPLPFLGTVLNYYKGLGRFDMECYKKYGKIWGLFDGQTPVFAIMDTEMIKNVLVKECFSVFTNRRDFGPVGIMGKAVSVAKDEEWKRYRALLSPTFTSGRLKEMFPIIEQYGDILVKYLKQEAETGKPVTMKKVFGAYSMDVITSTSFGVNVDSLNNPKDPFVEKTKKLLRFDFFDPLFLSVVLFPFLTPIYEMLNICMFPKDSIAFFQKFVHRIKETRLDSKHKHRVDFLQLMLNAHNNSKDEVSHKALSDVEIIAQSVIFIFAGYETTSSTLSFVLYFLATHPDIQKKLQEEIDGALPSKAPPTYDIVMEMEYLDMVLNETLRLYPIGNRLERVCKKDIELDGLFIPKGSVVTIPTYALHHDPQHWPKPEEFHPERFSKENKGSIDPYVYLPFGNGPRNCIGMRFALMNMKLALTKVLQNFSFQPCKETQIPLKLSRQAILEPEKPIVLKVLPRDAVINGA
human Caspase 5 (CASP5), CASP5 (gene 838), sequence (P51878 whole entry, looked up): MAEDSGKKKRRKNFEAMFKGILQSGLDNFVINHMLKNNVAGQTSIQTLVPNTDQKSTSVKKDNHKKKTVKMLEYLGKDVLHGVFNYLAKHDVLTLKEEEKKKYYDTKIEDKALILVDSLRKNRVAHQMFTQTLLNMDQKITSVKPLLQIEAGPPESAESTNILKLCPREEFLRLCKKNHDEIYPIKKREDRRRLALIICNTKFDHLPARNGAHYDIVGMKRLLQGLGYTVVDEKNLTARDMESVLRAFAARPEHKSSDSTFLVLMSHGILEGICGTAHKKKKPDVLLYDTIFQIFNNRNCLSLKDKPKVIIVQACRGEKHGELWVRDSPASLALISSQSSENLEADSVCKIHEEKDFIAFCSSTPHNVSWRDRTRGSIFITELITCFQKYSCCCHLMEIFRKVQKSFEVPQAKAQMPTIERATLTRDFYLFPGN
rat CYP2C13, Cyp2c13 (gene 171521), sequence (P20814 whole entry, looked up): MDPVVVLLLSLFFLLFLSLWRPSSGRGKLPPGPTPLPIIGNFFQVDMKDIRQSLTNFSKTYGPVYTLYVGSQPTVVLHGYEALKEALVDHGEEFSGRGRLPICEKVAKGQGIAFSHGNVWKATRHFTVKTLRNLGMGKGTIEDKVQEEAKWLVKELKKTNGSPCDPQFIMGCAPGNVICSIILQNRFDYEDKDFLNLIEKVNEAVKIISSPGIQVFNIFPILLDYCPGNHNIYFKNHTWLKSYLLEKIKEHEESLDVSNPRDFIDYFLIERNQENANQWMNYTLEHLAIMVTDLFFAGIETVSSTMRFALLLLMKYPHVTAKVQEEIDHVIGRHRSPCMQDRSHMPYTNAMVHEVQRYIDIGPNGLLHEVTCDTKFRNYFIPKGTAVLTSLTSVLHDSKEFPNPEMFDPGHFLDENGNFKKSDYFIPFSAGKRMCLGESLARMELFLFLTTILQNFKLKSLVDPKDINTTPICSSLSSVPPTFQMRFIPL
human Acetylcholinesterase (AChE), ACHE (gene 43), sequence (P22303 whole entry, looked up): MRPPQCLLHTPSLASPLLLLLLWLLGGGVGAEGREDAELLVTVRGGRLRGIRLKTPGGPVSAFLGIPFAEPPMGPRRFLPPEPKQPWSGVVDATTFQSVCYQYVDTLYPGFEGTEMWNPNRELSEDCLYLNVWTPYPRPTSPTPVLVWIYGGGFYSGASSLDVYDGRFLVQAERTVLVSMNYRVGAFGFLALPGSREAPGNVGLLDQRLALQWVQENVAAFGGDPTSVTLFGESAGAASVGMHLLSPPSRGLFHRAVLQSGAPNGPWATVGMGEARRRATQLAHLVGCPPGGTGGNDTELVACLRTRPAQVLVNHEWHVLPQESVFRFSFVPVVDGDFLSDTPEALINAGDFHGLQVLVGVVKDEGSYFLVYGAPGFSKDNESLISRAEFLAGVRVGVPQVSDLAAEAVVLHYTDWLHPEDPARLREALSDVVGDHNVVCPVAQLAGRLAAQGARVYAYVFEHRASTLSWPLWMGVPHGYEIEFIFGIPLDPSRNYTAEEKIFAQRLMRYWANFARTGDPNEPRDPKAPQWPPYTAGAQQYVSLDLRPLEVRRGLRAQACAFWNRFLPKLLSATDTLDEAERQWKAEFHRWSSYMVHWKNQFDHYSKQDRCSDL
human AKT serine/threonine Kinase 1 (AKT1), AKT1 (gene 207), sequence (P31749 whole entry, looked up): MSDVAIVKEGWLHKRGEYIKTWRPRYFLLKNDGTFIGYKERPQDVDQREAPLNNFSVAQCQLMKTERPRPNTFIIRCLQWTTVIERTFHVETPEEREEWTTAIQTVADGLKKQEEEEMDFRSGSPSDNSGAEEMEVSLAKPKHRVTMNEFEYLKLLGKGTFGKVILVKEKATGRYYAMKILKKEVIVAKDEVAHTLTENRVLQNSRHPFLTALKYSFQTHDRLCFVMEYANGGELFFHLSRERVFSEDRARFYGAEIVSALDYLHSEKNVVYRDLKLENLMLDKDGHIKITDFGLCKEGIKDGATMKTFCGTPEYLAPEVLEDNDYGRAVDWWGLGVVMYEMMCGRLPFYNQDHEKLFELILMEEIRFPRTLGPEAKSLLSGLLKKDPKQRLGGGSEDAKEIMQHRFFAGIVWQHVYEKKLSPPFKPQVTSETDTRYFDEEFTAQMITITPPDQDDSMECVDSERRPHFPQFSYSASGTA
Caspase-3 (Homo sapiens), sequence (P42574 whole entry, looked up): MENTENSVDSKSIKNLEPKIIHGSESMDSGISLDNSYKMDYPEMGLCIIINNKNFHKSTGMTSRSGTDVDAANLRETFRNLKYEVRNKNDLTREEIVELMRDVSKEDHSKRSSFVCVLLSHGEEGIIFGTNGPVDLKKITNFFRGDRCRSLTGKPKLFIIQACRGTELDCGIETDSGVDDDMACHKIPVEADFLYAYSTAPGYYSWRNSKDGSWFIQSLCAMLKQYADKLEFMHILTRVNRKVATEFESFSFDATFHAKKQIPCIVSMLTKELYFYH
human Caspase 10 (CASP10), CASP10 (gene 843), sequence (Q92851 whole entry, looked up): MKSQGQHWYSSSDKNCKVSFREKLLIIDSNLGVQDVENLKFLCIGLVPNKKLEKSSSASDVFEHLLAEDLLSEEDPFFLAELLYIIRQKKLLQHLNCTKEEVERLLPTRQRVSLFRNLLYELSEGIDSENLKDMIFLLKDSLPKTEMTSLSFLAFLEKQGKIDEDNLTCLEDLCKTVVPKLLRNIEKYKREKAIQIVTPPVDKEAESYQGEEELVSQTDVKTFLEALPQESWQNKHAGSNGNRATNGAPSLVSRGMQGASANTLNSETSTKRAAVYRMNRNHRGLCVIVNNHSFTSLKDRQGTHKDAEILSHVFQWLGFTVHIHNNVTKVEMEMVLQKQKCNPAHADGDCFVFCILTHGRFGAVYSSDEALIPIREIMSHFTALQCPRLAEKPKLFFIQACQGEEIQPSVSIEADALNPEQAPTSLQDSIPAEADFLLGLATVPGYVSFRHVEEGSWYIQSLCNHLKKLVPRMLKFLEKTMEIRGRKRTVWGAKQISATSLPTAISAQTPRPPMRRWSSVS
human AMP-activated Protein Kinase, alpha 1 (AMPKa1), PRKAA1 (gene 5562), sequence (Q13131 whole entry, looked up): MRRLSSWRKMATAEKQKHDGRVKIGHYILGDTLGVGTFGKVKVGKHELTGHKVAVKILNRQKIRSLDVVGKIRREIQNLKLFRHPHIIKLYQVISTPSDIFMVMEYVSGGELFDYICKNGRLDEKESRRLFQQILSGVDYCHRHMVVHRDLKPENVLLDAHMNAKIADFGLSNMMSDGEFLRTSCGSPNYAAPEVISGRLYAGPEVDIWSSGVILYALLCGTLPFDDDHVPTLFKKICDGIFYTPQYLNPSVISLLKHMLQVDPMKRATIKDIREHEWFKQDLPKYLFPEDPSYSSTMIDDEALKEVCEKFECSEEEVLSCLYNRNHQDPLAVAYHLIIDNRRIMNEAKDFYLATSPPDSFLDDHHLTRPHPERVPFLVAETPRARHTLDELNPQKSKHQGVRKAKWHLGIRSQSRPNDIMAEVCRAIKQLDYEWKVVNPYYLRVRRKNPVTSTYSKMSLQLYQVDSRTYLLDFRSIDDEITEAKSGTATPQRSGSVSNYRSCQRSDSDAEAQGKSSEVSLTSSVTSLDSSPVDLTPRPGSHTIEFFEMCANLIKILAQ

O=C(Nc1ccc2[nH]ccc2c1)c1cc2cc(F)ccc2n1Cc1cccc(F)c1
outcome [1]: inactive

CC1(C)CCC(Cc2ccc(Cl)cc2)C1(O)Cn1cncn1 (configuration not stated)
AC50 [2]: 1.17 µM (active)

CCOP(=S)(OCC)SCSP(=S)(OCC)OCC
outcome [3]: inactive

O=[N+]([O-])c1ccc2c3c(cccc13)CC2
AC50 [4]: 25 µM (active)

CCOC(=O)Nc1cccc(OC(=O)Nc2ccccc2)c1
AC50 [2]: 10.4 µM (active)

O=[N+]([O-])c1ccc(O)c([N+](=O)[O-])c1
outcome [5]: inactive

COc1cc2c(cc1OC)[C@@]13CCN4CC5=CCO[C@H]6CC(=O)N2[C@H]1[C@H]6[C@H]5C[C@H]43
AC50 [1]: 6.44 µM (active)

CC(C)CCCCCCOC(=O)c1ccccc1C(=O)OCCCCCCC(C)C
AC50 [1]: 8.09 µM (active)

Nc1ncc([N+](=O)[O-])s1
AC50 [4]: 9.06 µM (active)

O=C(O)C(F)(F)C(F)(F)C(F)(F)C(F)(F)C(F)(F)C(F)(F)C(F)(F)C(F)(F)C(F)(F)C(F)(F)F
outcome [6]: inactive
AC50 [4]: 3.6 µM (active)
AC50 [3]: 1.59 µM (active)
AC50 [1]: 1.51 µM (active)

C=CC(=O)OCCCCCC(C)C
outcome [3]: inactive

Nc1cccc2ccccc12
AC50 [4]: 45.2 µM (active)

CCCCCCCCc1ccc(O)cc1
outcome [4]: inactive

Cn1sc(Cl)cc1=O
outcome [4]: inactive
outcome [1]: inactive

Oc1cccc2cccnc12
outcome [7]: inactive

Clc1ccc(C2(Cn3cncn3)CC(Br)CO2)c(Cl)c1 (configuration not stated)
AC50 [2]: 1.87 µM (active)
AC50 [8]: 721 nM (active)
AC50 [9]: 1.91 µM (active)

CCC(=O)C(CC(C)N(C)C)(c1ccccc1)c1ccccc1 (configuration not stated)
outcome [3]: inactive

COc1cc(-c2ccc(N)c(OC)c2)ccc1N
AC50 [7]: 13.8 µM (active)
AC50 [1]: 16.4 µM (active)

CC(=O)[O][Hg][c]1ccccc1
AC50 [7]: 40 µM (active)
AC50 [10]: 14 µM (active)
AC50 [4]: 1.8 µM (active)
AC50 [5]: 25 µM (active)

CC(C)(C)c1cc(O)ccc1O
outcome [7]: inactive

ClC1(Cl)C2(Cl)C3(Cl)C4(Cl)C(Cl)(Cl)C5(Cl)C3(Cl)C1(Cl)C5(Cl)C24Cl (configuration not stated)
outcome [3]: inactive

COP(=S)(OC)Oc1ccc(Sc2ccc(OP(=S)(OC)OC)cc2)cc1
AC50 [8]: 9920 nM (active)
AC50 [1]: 2.51 µM (active)

C=C(C)C(=O)[O][Sn]([CH2]CCC)([CH2]CCC)[CH2]CCC
AC50 [1]: 8.77 µM (active)

O=C1C2(Cl)C3(Cl)C4(Cl)C(Cl)(Cl)C5(Cl)C3(Cl)C1(Cl)C5(Cl)C24Cl (configuration not stated)
AC50 [8]: 6.55 µM (active) and 3.69 µM (active)
AC50 [9]: 3.98 µM (active) and 7.08 µM (active) and 1.19 µM (active)
outcome [4]: inactive
outcome [1]: inactive

O=C(O)C(F)(F)C(F)(F)C(F)(F)C(F)(F)C(F)(F)C(F)(F)F
AC50 [1]: 18.6 µM (active)

CCN1CCC2(CC1)COc1cc3c(cc12)N(C(=O)c1ccc(-c2ccc(-c4nnc(C)o4)cc2C)cc1)CC3
AC50 [7]: 4.69 µM (active)
AC50 [1]: 28.3 µM (active)

Fc1ccc(C2(Cn3cncn3)OC2c2ccccc2Cl)cc1 (configuration not stated)
AC50 [2]: 0.377 µM (active)

Reference: PubChem BioAssay (EPA / NIEHS)
